The test system of experiment [1] is CRL-7250. Description: Cytotoxic Profiling of Annotated Libraries Using Quantitative High-Throughput Screening (AID 1296008). Further: potency means the concentration at half of the fitted maximal effect. On max response: on the % scale 0 is the no-effect control and ±100 the full control effect. The conditions noted are these: Five cell lines viability, CellTiter-Glo ATP luminescence, 48-72 h; max response: stronger effect = lower value. The method in brief:
(§1)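 Cells exposed to compounds for 48 or 72 hr at 37 degrees Celsius. Viability read as ATP-coupled luminescence with CellTiter-Glo after 10 min at room temperature.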

Experiment [2] deals with HaCat. The description is as above. As to conditions: Five cell lines viability, CellTiter-Glo ATP luminescence, 48-72 h; max response: stronger effect = lower value. The method in brief:
as §1
Background: ATP-based viability assays read luminescence as a measure of living cells.

In experiment [3] the test system is KB-3-1. Described as above. The conditions noted are these: Five cell lines viability, CellTiter-Glo ATP luminescence, 48-72 h; max response: stronger effect = lower value. An outline of the steps: as §1
Experiment [4] deals with NIH3T3. The description is as above. As to conditions: Five cell lines viability, CellTiter-Glo ATP luminescence, 48-72 h; max response: stronger effect = lower value. The method in brief: as §1
Experiment [5] deals with HACAT. Description: qHTS assay to identify novel small-molecules to repurpose for Merkel cell carcinoma treatment (AID 1296009). As to conditions: MCC and control cell lines, CellTiter-Glo viability, 72 h; at 44.8 µM (top of the series) unless noted. An outline of the steps: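 Cells were treated for 72 hr at 37 degree celsius with compounds in 8- or 11-point dose response. Viability was read by CellTiter-Glo luminescence, normalized to no-cell (cytotoxicity) and DMSO controls.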
In general terms: qHTS replaces the single test concentration by a dilution series.

This is an account of results in PubChem BioAssay (NCATS).

Records with an inconclusive call do not appear. A number with no mark means an inactive call. The source made the active and inactive calls. The call rests on the fitted dose curve; in most records, active means well fitted inhibition curve with a large enough effect; inconclusive means small, poorly fitted or top-dose-only effect; inactive means flat fitted curve, though single readings scatter.
Further: nearly all actives have a fitted effect of over 60% in size.

In the case of `O=[N+]([O-])c1ccc(Oc2ccc3c(c2)CCC(c2ccccc2)O3)nc1` (stereo not given), the outcome in experiment [1], in experiment [2] and in experiment [5] was inactive. Besides, the max response was -24.2% in experiment [3] and -17% in experiment [4].
Consider `O=C(NCc1ccc(OC(F)(F)F)cc1)C1c2c(F)cccc2C(=O)N1CCc1ccccn1` (stereo not given), for which the values for the max response in experiment [1], in experiment [3] and in experiment [4] were -3.88%, 4.96% and -2.89%, respectively. In addition, the outcome in experiment [2] and in experiment [5] was inactive.
For the compound `COc1ccc([C@H](Cc2ccncc2)c2ccccc2)cc1OC1CCCC1`, the values for the max response in experiment [1], in experiment [3] and in experiment [4] were -5.35%, -4.42% and -22.8%, respectively. The result in experiment [2] and in experiment [5] was inactive.
In the case of `O=C([C@@H](Cc1cccc(C(F)(F)F)c1)NS(=O)(=O)c1cc(F)c2c(c1)CCNC2)N1CCCC1`, the compound was classed as inactive in experiment [1], in experiment [2], in experiment [3], in experiment [4] and in experiment [5].
Consider `CC(=O)c1ccc2c(c1)[C@H](NC(=O)c1ccc(F)c(Cl)c1)[C@H](O)C(C)(C)O2`, for which the max response was -9.32% in experiment [1] and 2.28% in experiment [3]. The compound was classed as inactive in experiment [2], in experiment [4] and in experiment [5].
Consider `O=C(c1cc(Cc2n[nH]c(=O)c3ccccc23)ccc1F)N1CCCNCC1`, for which the values for the max response in experiment [1] and in experiment [4] were 0.306% and 0.0332%, respectively. Further, the call in experiment [2], in experiment [3] and in experiment [5] was inactive.
`COc1ccc2c(NC(=O)Nc3cccc(C(F)(F)F)n3)ccnc2c1`: the max response in experiment [1] was -17.8%; in experiment [4] it was -6.75%. Besides, the call in experiment [2], in experiment [3] and in experiment [5] was inactive.
As for `O=c1[nH]c2ccccc2n1CCN1CCN(c2cccc(C(F)(F)F)c2)CC1`, the result in experiment [1], in experiment [2], in experiment [4] and in experiment [5] was inactive. In experiment [3], the max response was -13.2%.
Regarding `C/C=C(/C=C(C)/C=C/C=C/C=C(\C)C(=O)C12OC1C(O)(CCO)NC2=O)C(=O)OC` (stereo not given), the max response in experiment [1] was -6.59%; in experiment [4], -1.05%. The compound was called inactive in experiment [2] and in experiment [3]. Moreover, in experiment [5], the outcome was “inactive [at 17.4 µM]”.
Take `CC/C=C\CC1C(=O)C=CC1(CCCCC1CCC(=O)O1)OC(C)=O` (stereo not given): the call in experiment [1], in experiment [2] and in experiment [5] was inactive. Also, the figures for the max response in experiment [3] and in experiment [4] were 4.62% and 4.76%, respectively.
As for `COC(=O)c1ccc2c(c1)[nH]c1ncnc(NCCCN3CCCCC3)c12`, the max response was -8.38% in experiment [1] and -20.2% in experiment [3]. Further, the call in experiment [2], in experiment [4] and in experiment [5] was inactive.
Consider `O=C1COC2(CCN(S(=O)(=O)c3ccc(-c4ccc5cccnc5c4)cc3)CC2)CN1C1CC1`, for which the values for the max response in experiment [1], in experiment [3] and in experiment [4] were -2.24%, 7.72% and -10.8%, respectively. For the same compound, the result in experiment [2] and in experiment [5] was inactive.
For `CC(C)(C)c1ccc2c(c1)CC[C@H]2NC(=O)Nc1cccc2[nH]ncc12`, the values for the max response in experiment [1] and in experiment [3] were -3.64% and -1.56%, respectively. Moreover, the call in experiment [2], in experiment [4] and in experiment [5] was inactive.
Take `CCNC1(C(N)=O)CN(c2nc(C)nc3c(-c4ccc(Cl)cc4)c(-c4ccccc4Cl)nn23)C1`: the max response in experiment [1] is -17.8%; in experiment [3], -14.3%; in experiment [4], -3.55%. Moreover, the call in experiment [2] and in experiment [5] was inactive.
For the compound `COc1ccc(-c2cnc3c(-c4cccc5ncccc45)cnn3c2)cc1`, the compound was called inactive in experiment [1], in experiment [2] and in experiment [5]. Moreover, the results for the max response in experiment [3] and in experiment [4] were -5.9% and -19.7%, respectively.
On to `COC(=O)/C=C/C=C/C(=O)OC1C=C2COC(=O)C2(O)C2(C)CCCC(C)(C)C12` (stereo not given), for which the compound was called inactive in experiment [1] and in experiment [2]. Besides, the max response was 4.64% in experiment [3] and -4.83% in experiment [4]. In experiment [5], the outcome is “inactive [at 17.4 µM]”.
Turning to `CC(C)Nc1nc(Nc2ccccc2)nc(-c2ccccc2)n1`, the max response in experiment [1] was -10.5%; in experiment [3], -2.52%; in experiment [4], -18.6%. In addition, the compound was classed as inactive in experiment [2] and in experiment [5].
On to `CC(C)c1c(O)ccc2c1CC[C@H]1C(C)(C)CCC[C@]21C`, for which the outcome in experiment [1], in experiment [2], in experiment [4] and in experiment [5] was inactive. Besides, in experiment [3], the max response is 7.3%.
Turning to `CNCCC(c1cccs1)c1ccc(O)c2ccccc12` (stereo not given), the values for the max response in experiment [1] and in experiment [3] were 3.5% and 6.48%, respectively. Moreover, the result in experiment [2], in experiment [4] and in experiment [5] was inactive.
Take `O=C(NCCCNc1nc(Nc2cccc(CN3CCOCC3)c2)ncc1C1CC1)C1CCC1`: the figures for the Potency in experiment [1], in experiment [3] and in experiment [4] were 5.8 µM (active), 20.6 µM (active) and 4.61 µM (active), respectively. Further, the compound was classed as inactive in experiment [2] and in experiment [5].
As for `CC(C)(C)c1ccc(C(=O)Nc2cn3cc(-n4ccnc4)ccc3n2)cc1`, the call in experiment [1], in experiment [2] and in experiment [5] was inactive. For the same compound, the max response was 7.42% in experiment [3] and -1.43% in experiment [4].
In the case of `C=C1C(=O)O[C@@H]2[C@H]1CC[C@H](C)[C@]1(CCC(=O)O1)C2(C)O` (stereo not given in full), the results for the max response in experiment [1] and in experiment [4] were -3% and -19.6%, respectively. Besides, the compound was called inactive in experiment [2], in experiment [3] and in experiment [5].
Regarding `CCCN(CCc1ccsc1)C1CCc2c(O)cccc2C1` (stereo not given), the max response was 4.38% in experiment [1] and 0.967% in experiment [3]. Also, the compound was classed as inactive in experiment [2], in experiment [4] and in experiment [5].
